As a reminder, the inhibition is the drop in the measured response relative to a control, in per cent.

Out of some 1,300 compounds screened, about 980 (75%) were called active. Roughly 4% stayed inconclusive and do not appear here. The list shows a part of the results.

The target of this assay is Sulfhydryl oxidase 1 (Homo sapiens) (UniProt O00391). The assay can be described thus: inhibition of human sulfhydryl oxidase QSOX1 – biochemical, HyperBlu H2O2 luminescence, HTS, primary screen (AID 1347420). Also: values above 100% were filed as inconclusive. The conditions noted are these: recombinant QSOX1, HyperBlu H2O2 luminescence; at 12.5 µM; stronger effect = higher value; active = any value above zero.
Sulfhydryl oxidase 1 (Homo sapiens), sequence (O00391 whole entry, looked up): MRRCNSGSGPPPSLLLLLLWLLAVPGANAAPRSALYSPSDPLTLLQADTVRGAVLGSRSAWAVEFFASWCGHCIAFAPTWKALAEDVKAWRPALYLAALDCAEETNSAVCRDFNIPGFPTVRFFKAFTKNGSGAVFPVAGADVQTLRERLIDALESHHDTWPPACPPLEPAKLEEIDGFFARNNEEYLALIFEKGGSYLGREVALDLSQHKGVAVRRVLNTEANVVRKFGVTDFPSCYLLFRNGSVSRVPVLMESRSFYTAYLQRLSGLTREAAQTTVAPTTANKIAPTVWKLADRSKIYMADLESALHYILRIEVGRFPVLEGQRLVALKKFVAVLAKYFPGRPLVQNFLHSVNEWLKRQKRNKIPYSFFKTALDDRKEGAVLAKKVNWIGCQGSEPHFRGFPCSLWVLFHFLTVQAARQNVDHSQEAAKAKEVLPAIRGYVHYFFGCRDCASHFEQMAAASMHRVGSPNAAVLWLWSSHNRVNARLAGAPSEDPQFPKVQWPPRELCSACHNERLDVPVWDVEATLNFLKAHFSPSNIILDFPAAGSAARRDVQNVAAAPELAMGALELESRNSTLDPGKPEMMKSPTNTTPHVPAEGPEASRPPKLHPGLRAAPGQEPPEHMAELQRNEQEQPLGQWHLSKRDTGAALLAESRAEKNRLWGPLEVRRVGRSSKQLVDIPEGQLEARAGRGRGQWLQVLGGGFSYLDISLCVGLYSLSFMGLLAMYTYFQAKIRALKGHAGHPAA
In the case of `C[C@]12CCC(=O)C=C1CC[C@@H]1[C@@H]2[C@@H](O)C[C@@]2(C)[C@H]1CC[C@]2(O)C(=O)CO`, the inhibition was 9% (active). Under `N[C@@H](CS(=O)O)C(=O)O` stands 16% (active); under `CCCCCCCCCCCCCCCCCCOC[C@H](COP(=O)([O-])OCC[N+](C)(C)C)OC`, -5.6% (inactive); under `CC(=O)Oc1cc(C(C)C)c(OCCN(C)C)cc1C`, 0.5% (active). Under `NC[C@@H]1O[C@H](C23CC4CC(CC(C4)C2)C3)Cc2c1ccc(O)c2O` stands 54% (active); under `CCCn1cnc2c1c(=O)n(CCCCC(C)=O)c(=O)n2C`, 5.2% (active); under `O=c1[nH]c2cc(Cl)ccc2c(O)c1-c1ccc(Oc2ccccc2)cc1`, 8.7% (active). Under `CCc1ccc2c(-c3cccc(Cl)c3)nc(=O)n(CC)c2n1` stands 20% (active). On to `[Li+]`, for which the inhibition was 6.5% (active). Under `O=C(/C=C/c1ccc(O)cc1)c1ccc(O)cc1O` stands 58.4% (active); under `CCN(CC)CCOC(=O)c1cc(Cl)c(N)cc1OC`, 7.6% (active). As for `CN=C(N)NCCC[C@H](N)C(=O)O`, the inhibition was 1.3% (active). Under `O=C(Nc1ccccc1)c1cc([N+](=O)[O-])ccc1Cl` stands 35.3% (active); under `CC(C)c1ccc2c(c1)c(SC(C)(C)C)c(CC(C)(C)C(=O)O)n2Cc1ccc(Cl)cc1`, 0.2% (active); under `CO/N=C(\C(=O)N[C@@H]1C(=O)N2C(C(=O)O)=C(CSc3nc(=O)c(O)nn3C)CSC12)c1csc(N)n1` (some centres undefined), 24.6% (active). The result for `C=C1C[C@@]23CC[C@H]4[C@@](C)(CCC[C@@]4(C)C(=O)OC4OC(CO)C(O)C(O)C4O)[C@@H]2CCC1(OC1OC(CO)C(O)C(O)C1OC1OC(CO)C(O)C(O)C1O)C3` (some centres undefined) reads -13.9% (inactive); that for `CC1=C(/C=C/C(C)=C/C=C/C(C)=C/C(=O)O)C(C)(C)CCC1`, 11.4% (active); that for `CCC(=O)N1CCN(C(=O)c2ccccc2)CC1`, 3.1% (active). Under `NC(N)=NCc1cccc(I)c1` stands 0.4% (active). With `O=C(N[C@@H](Cc1ccccc1)C(=O)CCl)OCc1ccccc1`, the inhibition was 0.2% (active). As for `N[C@@H](Cc1c[nH]c2ccccc12)C(=O)O`, the inhibition was 3.4% (active). Under `COc1ccc2c(c1)CCC1C2CC[C@@]2(C)C1CC[C@@H]2NCCCCCCN1C(=O)CCC1=O` (some centres undefined) stands 8.2% (active). Take `Oc1cc(O)c2c(c1)O[C@H](c1ccc(O)c(O)c1)[C@@H](O)C2`: the inhibition was 72.1% (active).

With `Nc1ncnc2c1ncn2C1CCCC1`, the inhibition was 12.4% (active).

On to `Cc1ccc(S(=O)(=O)NC(=O)NN2CCCCCC2)cc1`, for which the inhibition is 49.9% (active). The result for `Cc1nc(N=NC2=[C+]C3=C(C=C([N+](=O)[O-])[C+]=C3S(=O)(=O)[O-])C(S(=O)(=O)[O-])=[C+]2)c(COP(=O)([O-])O)c(C=O)c1O` reads 53.8% (active); that for `CCCCCCCCCC[Si](C)(C)CCC(=O)NC(Cc1ccc(C)cc1)c1ccccc1` (centres undefined), 19.6% (active); that for `COc1cc2nc(N3CCN(C(=O)C4COc5ccccc5O4)CC3)nc(N)c2cc1OC` (centres undefined), 11.9% (active). The result for `O=c1ccn([C@@H]2O[C@H](COP(=O)(O)OP(=O)(O)O)[C@@H](O)[C@H]2O)c(=O)[nH]1` reads -0.8% (inactive); that for `CC1COc2c(N3CCN(C)CC3)c(F)cc3c(=O)c(C(=O)O)cn1c23` (centres undefined), 5.3% (active); that for `Cn1cc(C(F)(F)F)nc1-c1ccc(OCC(O)CNCCOc2ccc(O)c(C(N)=O)c2)cc1` (centres undefined), 45.1% (active). Regarding `Brc1c(NC2=NCCN2)ccc2nccnc12`, the inhibition was 21.8% (active).

`Cc1nc2n(c(=O)c1CCN1CCC(c3noc4cc(F)ccc34)CC1)CCCC2O` (centres undefined): the inhibition is 0% (inactive). For `Fc1ccc(C(OCCCc2cnc[nH]2)c2ccc(F)cc2)cc1`, the inhibition was 10.8% (active). The result for `O=C(O)/C(=C/c1c(C(=O)O)[nH]c2cc(Cl)cc(Cl)c12)c1ccccc1` reads 12.3% (active); that for `Oc1ccc(/C=C/c2cc(O)cc(O)c2)cc1`, 78% (active); that for `C#CCN(C)CCCOc1ccc(Cl)cc1Cl`, 6.1% (active). The result for `CCN1/C(=C/C(C)=O)Sc2ccc(OC)cc21` reads 58.1% (active); that for `O=C(O)c1cc(=O)c2ccccc2[nH]1`, -7.5% (inactive); that for `O=[N+]([O-])c1cccc2c(Br)[nH]nc12`, 47.4% (active).

With `COc1ccccc1N1CCN(CCCCN2C(=O)c3ccccc3C2=O)CC1`, the inhibition is 2% (active).

For `COc1ccc(C2CNC(=O)C2)cc1OC1CCCC1` (centres undefined), the inhibition is 5.2% (active).

For `CSc1ccccc1N1CCN(CCCCCC(=O)NC2CCCc3ccccc32)CC1` (centres undefined), the inhibition was 11.3% (active).

Consider `CC(C)Cc1ccc(C(C)C(=O)O)cc1` (centres undefined), for which the inhibition is -0.2% (inactive).

Turning to `CNCCC(Oc1ccccc1C)c1ccccc1` (centres undefined), the inhibition is 0.9% (active).

Take `CC(=O)N[C@@H](CS)C(=O)O`: the inhibition was 43.1% (active). Regarding `Cn1cc(C(=O)OCC2CCN(CCNS(C)(=O)=O)CC2)c2ccccc21`, the inhibition was -1% (inactive).

On to `CN(C)CCCC1(c2ccc(F)cc2)OCc2cc(C#N)ccc21` (centres undefined), for which the inhibition was 8.6% (active). Under `Clc1ccc(C(c2ccccc2Cl)C(Cl)Cl)cc1` (centres undefined) stands 69.1% (active); under `CCCCCCC(=O)OC1CC(C)(C)NC(C)(C)C1`, -7.9% (inactive). The result for `COc1cc2nc(N3CCN(C(=O)C4CCCO4)CC3)nc(N)c2cc1OC` (centres undefined) reads 8.6% (active). As to `Clc1ccc(N2CCN(Cc3c[nH]c4ncccc34)CC2)cc1`, the inhibition was 12.6% (active). Under `CC(C)(C)c1ccc(/C=C/C(=O)Nc2ccc3c(c2)OCCO3)cc1` stands 17.7% (active); under `Cn1c(=O)c2[nH]cnc2n(C)c1=O`, 20.2% (active); under `NCCCS(=O)(=O)O`, 14.2% (active). Under `[N-]=[N+]=Nc1ccc(C(=O)CSC[C@H](NC(=O)CC[C@H](N)C(=O)O)C(=O)NCC(=O)O)cc1` stands 19.5% (active); under `C=CCNc1ncnc2ccc(Br)cc12`, 12.6% (active). For the compound `C1CCc2nnnn2CC1`, the inhibition is 15.2% (active). The result for `CCN(CC)CCNC(=O)c1ccc(N)cc1` reads 7.8% (active); that for `COc1cc2nc(N(C)CCCNC(=O)C3CCCO3)nc(N)c2cc1OC` (centres undefined), 0.2% (active). For `O=C(O)/C=C/c1ccc(O)c(O)c1`, the inhibition was 74.3% (active). As to `O=C(Nc1ccncc1)c1cc([N+](=O)[O-])ccc1Cl`, the inhibition is 41.9% (active). Under `Clc1ccc(Cn2c(CN3CCCC3)nc3ccccc32)cc1` stands -2.3% (inactive); under `O=C1C(SCCO)=C(SCCO)C(=O)c2ccccc21`, 66.7% (active); under `N[C@H](C(=O)O)[C@H]1C[C@@H]1C(=O)O`, 20.9% (active). On to `Cn1cnc2c(NCc3ccccc3)nc(NCCO)nc21`, for which the inhibition was 12.8% (active). For `CC(C)NCC(O)c1ccc(NS(C)(=O)=O)cc1` (centres undefined), the inhibition is 4.1% (active). The result for `CN1CCc2cc(O)c(O)cc2C(c2ccccc2)C1` (centres undefined) reads 67.4% (active); that for `O=C(O)CCC(=O)N1CCCC1C(=O)O` (centres undefined), -11.1% (inactive).

The values above are taken from PubChem BioAssay AID1347420 (Sanford-Burnham Center for Chemical Genomics, 2020).
